{
  "source": "PubChem BioAssay (NCI)",
  "note": "The panel holds about 83,000 compounds, 20% with a hit somewhere; the sample as a whole holds those more often.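 Cell lines were cultured in 96-well plates, exposed to a single compound concentration, and assessed for percent growth 48 hours later.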 Active and inactive are the calls of the source. Rule for the calls: active = growth percent below 10; inactive = the rest.",
  "data": [
    {"system": "MCF7 breast", "test": "NCI-60 one-dose screen, 48 h (100 = growth as untreated, 0 = no growth, -100 = all killed)", "settings": "10 µM unless noted", "values": [
      {"smiles": "C/C(=N\\NC(=O)c1ccccc1O)c1cccc(/C(C)=N/NC(=O)c2ccccc2O)n1", "growth": "44.3% (inactive)"},
      {"smiles": "O=[N+]([O-])c1ccc(-c2nc(N3CCOCC3)c3c4c(sc3n2)CCCC4)cc1", "growth": "73.1% (inactive)"},
      {"smiles": "O=C(Nn1c2c(sc1=Nc1ccccc1)C(=O)c1ccccc1C2=O)c1cc2ccc1CCc1ccc(cc1)CC2", "growth": "45.6% (inactive)"},
      {"smiles": "N=C(N)c1ccc(-c2ccc(-c3cc(Cl)cc(Cl)c3)o2)o1", "growth": "-77.6% (active)"},
      {"smiles": "O=C(NNc1nccc(Nc2ccc(S(=O)(=O)Nc3ccncc3)cc2)n1)c1ccccc1", "growth": "94% (inactive)"},
      {"smiles": "O=C1/C(=C/c2cccs2)SC(=S)N1CCCN1CCOCC1", "growth": "73.8% (inactive)"},
      {"smiles": "CCN(CC)C(=S)SC(SC(=S)N(CC)CC)C(=O)c1nnn(-c2ccc([N+](=O)[O-])cc2)c1C", "growth": "59.3% (inactive)"},
      {"smiles": "C=C(C)[C@@H]1CC[C@]2(C(=O)O)CC[C@]3(C)[C@H](CC[C@@H]4[C@@]5(C)C[C@@H](Cc6cn(CCO[C@@H]7O[C@H](COC(C)=O)[C@H](OC(C)=O)[C@H](OC(C)=O)[C@H]7OC(C)=O)nn6)[C@H](O)C(C)(C)[C@@H]5CC[C@]43C)[C@@H]12", "growth": "47.1% (inactive)"},
      {"smiles": "O=C(Cn1cc(CN2CCCCCC2)nn1)Nc1ccc2c(ccn2Cc2ccccc2)c1", "growth": "90.2% (inactive)"},
      {"smiles": "COc1ccc(C(c2cc(OC)c(OC)c(OC)c2)N2CCN(c3ccccc3)CC2)cc1", "note": "(stereo not drawn)", "growth": "72.8% (inactive)"},
      {"smiles": "CCN(CC)CCNC(=O)c1cn2ncnc(Oc3ccc(NC(=O)Nc4ccc(Cl)c(C(F)(F)F)c4)c(F)c3)c2c1C", "growth": "-65% (active)"},
      {"smiles": "Cc1ccc(-n2c(=S)[nH]c3sc4c(c3c2=O)CCC(=O)C4)cc1", "growth": "14.7% (inactive)"},
      {"smiles": "C/C(Nc1ccc(Cl)c(Cl)c1)=C1\\CCOC1=O", "growth": "96.1% (inactive)"},
      {"smiles": "COc1cc(-c2cc(-c3cccs3)c(C#N)c(N3CCOCC3)n2)cc(OC)c1OC", "growth": "61.9% (inactive)"},
      {"smiles": "CCN1CC(=O)N(/N=C2\\C(=O)Nc3ccccc32)C1=S", "growth": "84.1% (inactive)"},
      {"smiles": "C=CCn1cc(-c2nc3ccccc3s2)c2cc(-c3ccc4c5c(cccc35)C(=O)N(N)C4=O)ccc21", "growth": "75.2% (inactive)"},
      {"smiles": "N=C(N)c1ccc(-c2ccc(-c3ccc(Cl)cc3)s2)nc1", "growth": "-73.3% (active)"},
      {"smiles": "Cc1cc2c(O)c(-c3cccc(Cl)c3)c3sc(=O)oc3c2cc1C", "growth": "26.3% (inactive)"},
      {"smiles": "N#Cc1cccc(NC(=O)c2oc3ccccc3c2-c2cnn(-c3ccccc3)c2)c1", "growth": "57.3% [50 µM] (inactive)"},
      {"smiles": "Cc1cc2c(O)c(-c3cc(Cl)ccc3Cl)c3sc(=O)oc3c2cc1C", "growth": "60.9% (inactive)"},
      {"smiles": "Cc1ccccc1NC(=O)c1sc2nc(C)c(C(=O)/C=C/c3ccccc3)cc2c1N", "growth": "9.97% (active)"},
      {"smiles": "COc1cc(NC(C)CCCNC(C)C)c2ncccc2c1OC", "note": "(stereo not drawn)", "growth": "93.5% (inactive)"},
      {"smiles": "COc1cc(CNC(=O)CCCC/C=C/C(C)C)ccc1OCc1nnc(Nc2ccc([N+](=O)[O-])cc2)o1", "growth": "55.2% (inactive)"},
      {"smiles": "COP(=O)(OC)C(C)(C)CC(=O)CC(C#N)(C#N)C(C#N)C#N", "growth": "92.1% (inactive)"},
      {"smiles": "COC(=O)CCC(=O)C(=O)OC", "growth": "49.8% [10 mM] (inactive)"},
      {"smiles": "Clc1ccc(CNc2c3ccccc3nc3ccccc23)cc1", "growth": "16% (inactive)"},
      {"smiles": "COc1ccc2nc(NC(=O)CSc3nnc4n3S(=O)(=O)c3ccccc3N4C)sc2c1", "growth": "96.6% (inactive)"},
      {"smiles": "CCc1nc2c(=O)[nH]cnc2o1", "growth": "96.4% (inactive)"}
    ]},
    {"system": "HCT-116 colon", "test": "NCI-60 one-dose screen, 48 h (100 = growth as untreated, 0 = no growth, -100 = all killed)", "settings": "10 µM unless noted", "values": [
      {"smiles": "COC(=O)c1c2c(c(C)[n+]([O-])c1C)C(=O)C(NCc1ccc(Cl)cc1)=CC2=O", "growth": "11.5% (inactive)"},
      {"smiles": "C=C1C(=O)O[C@H]2[C@H]1CC/C(COC(=O)CCSCCC(=O)OC/C1=C/CC[C@@]3(C)O[C@H]3[C@H]3OC(=O)C(=C)[C@@H]3CC1)=C\\CC[C@@]1(C)O[C@@H]21", "growth": "-60.2% (active)"},
      {"smiles": "Cc1c(-n2nnc(-c3nc4ccccc4s3)c2N)c(=O)n(-c2ccccc2)n1C", "growth": "103% (inactive)"},
      {"smiles": "O=C(c1cc2ccccc2o1)c1nn(-c2ccccc2)/c(=N/N=Cc2cn(-c3ccccc3)nc2-c2cc3ccccc3oc2=O)s1", "growth": "89.8% (inactive)"},
      {"smiles": "C=CCn1c(SCC(=O)NCc2cc(C)c(O)c(C)c2)nc2ccc(Cl)cc2c1=O", "growth": "102% (inactive)"},
      {"smiles": "CNC(=O)c1c(NC(=O)c2ccc(C(F)(F)F)cc2)sc2c1CCC(=O)C2", "growth": "-46.4% (active)"},
      {"smiles": "O=C(Nc1ccc(-c2nc(N3CCOCC3)c3cccn3n2)cc1)Nc1cccnc1", "growth": "4.12% (active)"},
      {"smiles": "COc1ccc(/C(C)=C(/c2ccc(OCCCN(C)C)cc2)c2ccc(OC(=O)Cc3ccccc3)cc2)cc1", "growth": "57.4% (inactive)"},
      {"smiles": "O=C(NCc1ccccc1)Nc1ccccc1CNc1nc(Nc2ccc(OCCN3CCCC3)cc2)ncc1Cl", "growth": "95.5% (inactive)"},
      {"smiles": "CN1C(=O)/C(=C/c2ccc(C(=O)Nc3ncc(Cc4ccc(Cl)cc4)s3)cc2)SC1=S", "growth": "24.2% (inactive)"},
      {"smiles": "CCN1C(=O)N(CC)C2C1NN=c1s/c(=C\\c3cccc([N+](=O)[O-])c3)c(=O)n12", "note": "(stereo not drawn)", "growth": "11% (inactive)"},
      {"smiles": "CCN(CC)CCOc1ccc(C(=C(C)c2ccc(Cl)cc2)c2ccc(OCCN(CC)CC)cc2)cc1", "growth": "-94.1% (active)"},
      {"smiles": "C/C(=N\\NC(=O)c1ccccc1O)c1cccc(/C(C)=N/NC(=O)c2ccccc2O)n1", "growth": "27.1% (inactive)"},
      {"smiles": "O=[N+]([O-])c1ccc(-c2nc(N3CCOCC3)c3c4c(sc3n2)CCCC4)cc1", "growth": "68.1% (inactive)"},
      {"smiles": "O=C(Nn1c2c(sc1=Nc1ccccc1)C(=O)c1ccccc1C2=O)c1cc2ccc1CCc1ccc(cc1)CC2", "growth": "60.9% (inactive)"},
      {"smiles": "N=C(N)c1ccc(-c2ccc(-c3cc(Cl)cc(Cl)c3)o2)o1", "growth": "-69.4% (active)"},
      {"smiles": "O=C(NNc1nccc(Nc2ccc(S(=O)(=O)Nc3ccncc3)cc2)n1)c1ccccc1", "growth": "99.2% (inactive)"},
      {"smiles": "O=C1/C(=C/c2cccs2)SC(=S)N1CCCN1CCOCC1", "growth": "87.8% (inactive)"},
      {"smiles": "CCN(CC)C(=S)SC(SC(=S)N(CC)CC)C(=O)c1nnn(-c2ccc([N+](=O)[O-])cc2)c1C", "growth": "95.7% (inactive)"},
      {"smiles": "C=C(C)[C@@H]1CC[C@]2(C(=O)O)CC[C@]3(C)[C@H](CC[C@@H]4[C@@]5(C)C[C@@H](Cc6cn(CCO[C@@H]7O[C@H](COC(C)=O)[C@H](OC(C)=O)[C@H](OC(C)=O)[C@H]7OC(C)=O)nn6)[C@H](O)C(C)(C)[C@@H]5CC[C@]43C)[C@@H]12", "growth": "44.7% (inactive)"},
      {"smiles": "O=C(Cn1cc(CN2CCCCCC2)nn1)Nc1ccc2c(ccn2Cc2ccccc2)c1", "growth": "95% (inactive)"},
      {"smiles": "COc1ccc(C(c2cc(OC)c(OC)c(OC)c2)N2CCN(c3ccccc3)CC2)cc1", "note": "(stereo not drawn)", "growth": "62.8% (inactive)"},
      {"smiles": "CCN(CC)CCNC(=O)c1cn2ncnc(Oc3ccc(NC(=O)Nc4ccc(Cl)c(C(F)(F)F)c4)c(F)c3)c2c1C", "growth": "-79.3% (active)"},
      {"smiles": "Cc1ccc(-n2c(=S)[nH]c3sc4c(c3c2=O)CCC(=O)C4)cc1", "growth": "36.2% (inactive)"},
      {"smiles": "C/C(Nc1ccc(Cl)c(Cl)c1)=C1\\CCOC1=O", "growth": "80.7% (inactive)"},
      {"smiles": "COc1cc(-c2cc(-c3cccs3)c(C#N)c(N3CCOCC3)n2)cc(OC)c1OC", "growth": "51.7% (inactive)"},
      {"smiles": "CCN1CC(=O)N(/N=C2\\C(=O)Nc3ccccc32)C1=S", "growth": "94.9% (inactive)"},
      {"smiles": "C=CCn1cc(-c2nc3ccccc3s2)c2cc(-c3ccc4c5c(cccc35)C(=O)N(N)C4=O)ccc21", "growth": "96.6% (inactive)"},
      {"smiles": "N=C(N)c1ccc(-c2ccc(-c3ccc(Cl)cc3)s2)nc1", "growth": "-82.3% (active)"},
      {"smiles": "Cc1cc2c(O)c(-c3cccc(Cl)c3)c3sc(=O)oc3c2cc1C", "growth": "18.1% (inactive)"},
      {"smiles": "N#Cc1cccc(NC(=O)c2oc3ccccc3c2-c2cnn(-c3ccccc3)c2)c1", "growth": "70.9% [50 µM] (inactive)"},
      {"smiles": "Cc1cc2c(O)c(-c3cc(Cl)ccc3Cl)c3sc(=O)oc3c2cc1C", "growth": "36.2% (inactive)"},
      {"smiles": "Cc1ccccc1NC(=O)c1sc2nc(C)c(C(=O)/C=C/c3ccccc3)cc2c1N", "growth": "10.1% (inactive)"},
      {"smiles": "COc1cc(NC(C)CCCNC(C)C)c2ncccc2c1OC", "note": "(stereo not drawn)", "growth": "92% (inactive)"},
      {"smiles": "COc1cc(CNC(=O)CCCC/C=C/C(C)C)ccc1OCc1nnc(Nc2ccc([N+](=O)[O-])cc2)o1", "growth": "24.6% (inactive)"},
      {"smiles": "COP(=O)(OC)C(C)(C)CC(=O)CC(C#N)(C#N)C(C#N)C#N", "growth": "92.4% (inactive)"},
      {"smiles": "COC(=O)CCC(=O)C(=O)OC", "growth": "9.17% [10 mM] (active)"},
      {"smiles": "Clc1ccc(CNc2c3ccccc3nc3ccccc23)cc1", "growth": "15.7% (inactive)"},
      {"smiles": "COc1ccc2nc(NC(=O)CSc3nnc4n3S(=O)(=O)c3ccccc3N4C)sc2c1", "growth": "97.1% (inactive)"},
      {"smiles": "CCc1nc2c(=O)[nH]cnc2o1", "growth": "103% (inactive)"}
    ]}
  ]
}
